This note sets out measurements from PMC7862700, “An all-to-all approach to the identification of sequence-specific readers for epigenetic DNA modifications on cytosine”.

Holding throughout (test): DAPPL (digital affinity profiling via proximity ligation, sequencing); 10 mM Tris-HCl pH 7.5, 50 mM NaCl, 1 mM DTT, 4% glycerol, room temperature, 30 min; GST-TFs on glutathione beads, 16-mer random dsDNA library, 0.1% formaldehyde crosslink after washing; high values mean tight binding
What all share (settings): protein: recombinant; tags: N-terminal GST; dsDNA, one strand shown

One assay concerns the target T1, FLI1 (Homo sapiens, UniProt Q01543 1-452).
T1 sequence: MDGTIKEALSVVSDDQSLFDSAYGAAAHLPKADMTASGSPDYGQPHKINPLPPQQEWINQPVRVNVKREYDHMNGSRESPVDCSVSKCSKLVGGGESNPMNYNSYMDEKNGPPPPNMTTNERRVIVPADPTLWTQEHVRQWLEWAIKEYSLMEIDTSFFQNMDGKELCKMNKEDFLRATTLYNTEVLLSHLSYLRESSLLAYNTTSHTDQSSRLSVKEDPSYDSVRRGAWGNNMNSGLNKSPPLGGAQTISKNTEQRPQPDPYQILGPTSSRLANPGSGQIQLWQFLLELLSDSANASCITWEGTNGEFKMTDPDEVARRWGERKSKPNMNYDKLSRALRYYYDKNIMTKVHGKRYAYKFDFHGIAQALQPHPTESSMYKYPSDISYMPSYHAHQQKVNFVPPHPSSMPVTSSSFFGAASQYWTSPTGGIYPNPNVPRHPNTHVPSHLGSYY
The method, boiled down:
(§1)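 The binding signal reported is, for every hexamer, its read frequency for a factor over its read frequency for the tag-only sample. Reads came from pools of yeast-expressed, GST-fused human transcription factors on glutathione beads, barcoded with DNA and mixed with that sample, which were incubated with 200 nmole of a random double-stranded 16-mer DNA library in Tris/NaCl/DTT/glycerol buffer at room temperature for 30 min. After washing, the pools were crosslinked with 0.1% formaldehyde, proximity-ligated with BsaI/T4 ligase for 1 h at 37 °C, PCR-amplified and sequenced on an Illumina NextSeq500.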

In the next assay the target is T2, ELK1 (Homo sapiens, UniProt P19419 1-428).
T2 sequence: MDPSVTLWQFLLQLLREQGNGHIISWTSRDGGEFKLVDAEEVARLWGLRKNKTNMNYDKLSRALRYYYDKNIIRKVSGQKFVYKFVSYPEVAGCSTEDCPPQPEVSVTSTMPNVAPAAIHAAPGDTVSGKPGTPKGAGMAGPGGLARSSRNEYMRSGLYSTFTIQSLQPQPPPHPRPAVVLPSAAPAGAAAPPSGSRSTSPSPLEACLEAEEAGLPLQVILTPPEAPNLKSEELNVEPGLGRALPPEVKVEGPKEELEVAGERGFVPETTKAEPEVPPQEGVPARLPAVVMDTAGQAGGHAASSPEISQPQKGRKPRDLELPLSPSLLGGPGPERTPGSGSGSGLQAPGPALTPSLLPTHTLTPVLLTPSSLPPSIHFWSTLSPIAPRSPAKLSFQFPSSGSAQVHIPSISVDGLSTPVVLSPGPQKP
A digest of the protocol:
as §1

For a further assay, the target named is T3, GABPA (Homo sapiens, UniProt Q06546 1-454).
T3 sequence: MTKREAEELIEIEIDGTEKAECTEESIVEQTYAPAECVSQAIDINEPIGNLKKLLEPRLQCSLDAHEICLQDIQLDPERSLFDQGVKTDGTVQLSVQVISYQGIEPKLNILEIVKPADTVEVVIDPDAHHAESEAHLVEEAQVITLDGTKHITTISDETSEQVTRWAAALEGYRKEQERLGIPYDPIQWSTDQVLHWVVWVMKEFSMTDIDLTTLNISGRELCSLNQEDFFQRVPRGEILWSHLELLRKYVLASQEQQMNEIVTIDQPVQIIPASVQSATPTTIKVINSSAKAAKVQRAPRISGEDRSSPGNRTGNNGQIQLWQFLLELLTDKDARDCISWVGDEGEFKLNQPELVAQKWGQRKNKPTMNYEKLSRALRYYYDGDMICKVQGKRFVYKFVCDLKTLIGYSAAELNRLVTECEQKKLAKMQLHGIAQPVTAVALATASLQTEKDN
A digest of the protocol:
as §1

The next assay addresses T4, ERG (Homo sapiens, UniProt P11308 1-479).
T4 sequence: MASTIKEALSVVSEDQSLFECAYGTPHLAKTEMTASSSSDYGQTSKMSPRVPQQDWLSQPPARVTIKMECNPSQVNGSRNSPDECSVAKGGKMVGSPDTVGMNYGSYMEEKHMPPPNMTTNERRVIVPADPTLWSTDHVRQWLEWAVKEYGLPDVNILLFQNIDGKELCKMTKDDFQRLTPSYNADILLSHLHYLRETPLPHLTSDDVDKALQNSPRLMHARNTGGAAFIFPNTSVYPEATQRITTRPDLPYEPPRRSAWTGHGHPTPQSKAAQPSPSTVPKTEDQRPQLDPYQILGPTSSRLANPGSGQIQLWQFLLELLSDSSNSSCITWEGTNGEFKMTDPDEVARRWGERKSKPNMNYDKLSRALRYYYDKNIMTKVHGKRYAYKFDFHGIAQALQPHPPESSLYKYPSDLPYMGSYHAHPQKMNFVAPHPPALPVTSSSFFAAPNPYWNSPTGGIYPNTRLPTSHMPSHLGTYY
A digest of the protocol: as §1

The target in the next assay is ELF1 (Homo sapiens, UniProt P32519 1-619). The method, boiled down: as §1
Chain of ELF1 (P32519 whole entry): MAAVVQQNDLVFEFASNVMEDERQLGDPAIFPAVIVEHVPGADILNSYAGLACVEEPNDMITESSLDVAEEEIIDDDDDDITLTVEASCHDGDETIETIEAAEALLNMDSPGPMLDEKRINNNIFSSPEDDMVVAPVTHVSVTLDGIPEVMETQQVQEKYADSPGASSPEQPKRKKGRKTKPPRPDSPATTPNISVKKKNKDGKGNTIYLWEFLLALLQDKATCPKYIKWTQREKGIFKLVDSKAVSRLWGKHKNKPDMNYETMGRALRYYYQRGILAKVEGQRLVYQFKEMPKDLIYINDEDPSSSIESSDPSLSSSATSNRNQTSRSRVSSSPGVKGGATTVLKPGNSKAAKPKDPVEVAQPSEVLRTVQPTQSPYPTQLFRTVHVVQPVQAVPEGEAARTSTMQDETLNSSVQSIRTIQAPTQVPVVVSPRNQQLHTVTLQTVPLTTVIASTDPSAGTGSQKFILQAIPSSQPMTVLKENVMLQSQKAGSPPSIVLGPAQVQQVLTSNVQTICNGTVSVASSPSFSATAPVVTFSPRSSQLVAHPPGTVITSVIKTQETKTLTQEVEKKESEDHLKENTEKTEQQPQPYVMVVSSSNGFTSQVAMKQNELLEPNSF
A further assay addresses T5, EHF (Homo sapiens, UniProt Q9NZC4 1-300).
T5 sequence: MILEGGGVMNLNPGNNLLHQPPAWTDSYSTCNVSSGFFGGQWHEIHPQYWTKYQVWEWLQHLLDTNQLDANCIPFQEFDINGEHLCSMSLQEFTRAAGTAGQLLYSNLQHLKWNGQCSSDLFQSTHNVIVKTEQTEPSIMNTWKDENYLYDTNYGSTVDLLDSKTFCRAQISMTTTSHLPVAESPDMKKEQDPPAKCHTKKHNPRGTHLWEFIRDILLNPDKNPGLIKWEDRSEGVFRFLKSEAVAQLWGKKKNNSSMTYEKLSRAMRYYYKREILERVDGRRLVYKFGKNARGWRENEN
The method, boiled down: as §1

The target of another assay is SPI1 (Homo sapiens, UniProt P17947 1-270). A digest of the protocol: as §1
The target of a further assay is SPIB (Homo sapiens, UniProt Q01892 1-262). A digest of the protocol: as §1
Chain of SPIB (Q01892 whole entry): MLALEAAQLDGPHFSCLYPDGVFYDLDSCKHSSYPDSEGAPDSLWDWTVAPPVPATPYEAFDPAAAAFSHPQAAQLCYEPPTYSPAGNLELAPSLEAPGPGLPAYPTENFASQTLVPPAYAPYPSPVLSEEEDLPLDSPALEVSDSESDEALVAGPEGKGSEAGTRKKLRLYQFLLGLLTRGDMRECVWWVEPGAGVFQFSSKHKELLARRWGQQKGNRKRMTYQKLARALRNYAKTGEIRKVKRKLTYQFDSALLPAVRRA
For the next assay, the target named is T6, ELK3 (Homo sapiens, UniProt P41970 1-407).
T6 sequence: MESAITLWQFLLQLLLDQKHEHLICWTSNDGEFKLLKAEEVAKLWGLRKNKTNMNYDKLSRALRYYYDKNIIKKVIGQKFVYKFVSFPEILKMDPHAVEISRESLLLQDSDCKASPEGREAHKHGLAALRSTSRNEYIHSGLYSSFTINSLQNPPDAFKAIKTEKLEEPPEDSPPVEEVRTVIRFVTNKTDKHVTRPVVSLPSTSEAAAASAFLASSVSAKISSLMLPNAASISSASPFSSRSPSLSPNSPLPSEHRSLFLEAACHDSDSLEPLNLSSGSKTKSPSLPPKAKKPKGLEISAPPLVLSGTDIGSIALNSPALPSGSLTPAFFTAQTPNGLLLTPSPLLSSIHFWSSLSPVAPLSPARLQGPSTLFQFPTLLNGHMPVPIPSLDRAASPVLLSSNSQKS
A digest of the protocol: as §1

Consider ACTATA, for which the binding signal was 1.37 fold enrichment (6-mer frequency, TF over GST control) with FLI1; 1.28 fold enrichment (6-mer frequency, TF over GST control) in the assay with ELK1; 1.33 fold enrichment (6-mer frequency, TF over GST control) in the assay with GABPA; 1.31 fold enrichment (6-mer frequency, TF over GST control) with ERG; 1.33 fold enrichment (6-mer frequency, TF over GST control) in the assay with ELF1; 1.29 fold enrichment (6-mer frequency, TF over GST control) in the assay with EHF. For the same sequence, the binding signal with SPI1 was 1.43 fold enrichment (6-mer frequency, TF over GST control); with SPIB it was 1.28 fold enrichment (6-mer frequency, TF over GST control); in the assay with ELK3, 1.29 fold enrichment (6-mer frequency, TF over GST control).
Consider CAATTC, for which the binding signal with FLI1 is 1.33 fold enrichment (6-mer frequency, TF over GST control); with ELK1, 1.27 fold enrichment (6-mer frequency, TF over GST control); with GABPA, 1.19 fold enrichment (6-mer frequency, TF over GST control); with ERG it was 1.29 fold enrichment (6-mer frequency, TF over GST control); with ELF1, 1.25 fold enrichment (6-mer frequency, TF over GST control); with EHF, 1.24 fold enrichment (6-mer frequency, TF over GST control). The binding signal with SPI1 is 1.24 fold enrichment (6-mer frequency, TF over GST control); with SPIB it was 1.44 fold enrichment (6-mer frequency, TF over GST control); in the assay with ELK3, 1.2 fold enrichment (6-mer frequency, TF over GST control).
Turning to CTTGCG, the binding signal in the assay with FLI1 is 1.44 fold enrichment (6-mer frequency, TF over GST control); with ELK1, 1.42 fold enrichment (6-mer frequency, TF over GST control); in the assay with GABPA, 1.32 fold enrichment (6-mer frequency, TF over GST control); with ERG, 1.35 fold enrichment (6-mer frequency, TF over GST control); with ELF1, 1.39 fold enrichment (6-mer frequency, TF over GST control); with EHF it was 1.41 fold enrichment (6-mer frequency, TF over GST control). The binding signal in the assay with SPI1 is 1.34 fold enrichment (6-mer frequency, TF over GST control); with SPIB, 1.4 fold enrichment (6-mer frequency, TF over GST control); with ELK3, 1.44 fold enrichment (6-mer frequency, TF over GST control).
Take AGATTT: the binding signal was 1.12 fold enrichment (6-mer frequency, TF over GST control) with FLI1; 1.14 fold enrichment (6-mer frequency, TF over GST control) in the assay with ELK1; 1.08 fold enrichment (6-mer frequency, TF over GST control) in the assay with GABPA; 1.21 fold enrichment (6-mer frequency, TF over GST control) in the assay with ERG; 1.11 fold enrichment (6-mer frequency, TF over GST control) in the assay with ELF1; 1.2 fold enrichment (6-mer frequency, TF over GST control) with EHF. The binding signal was 1.13 fold enrichment (6-mer frequency, TF over GST control) in the assay with SPI1; 1.09 fold enrichment (6-mer frequency, TF over GST control) with SPIB; 1.01 fold enrichment (6-mer frequency, TF over GST control) in the assay with ELK3.
Take ATCAAC: the binding signal with FLI1 was 1.12 fold enrichment (6-mer frequency, TF over GST control); in the assay with ELK1, 1.19 fold enrichment (6-mer frequency, TF over GST control); with GABPA, 1.19 fold enrichment (6-mer frequency, TF over GST control); with ERG, 1.07 fold enrichment (6-mer frequency, TF over GST control); with ELF1, 1.13 fold enrichment (6-mer frequency, TF over GST control); in the assay with EHF, 1.12 fold enrichment (6-mer frequency, TF over GST control). Further, the binding signal with SPI1 is 1.08 fold enrichment (6-mer frequency, TF over GST control); in the assay with SPIB, 1.1 fold enrichment (6-mer frequency, TF over GST control); in the assay with ELK3, 1.21 fold enrichment (6-mer frequency, TF over GST control).
As to TTCTTA, the binding signal is 1.42 fold enrichment (6-mer frequency, TF over GST control) in the assay with FLI1; 1.43 fold enrichment (6-mer frequency, TF over GST control) in the assay with ELK1; 1.37 fold enrichment (6-mer frequency, TF over GST control) with GABPA; 1.4 fold enrichment (6-mer frequency, TF over GST control) with ERG; 1.37 fold enrichment (6-mer frequency, TF over GST control) with ELF1; 1.28 fold enrichment (6-mer frequency, TF over GST control) in the assay with EHF. For the same sequence, the binding signal with SPI1 was 1.34 fold enrichment (6-mer frequency, TF over GST control); with SPIB, 1.28 fold enrichment (6-mer frequency, TF over GST control); with ELK3 it was 1.5 fold enrichment (6-mer frequency, TF over GST control).
As for CACTTA, the binding signal in the assay with FLI1 was 1.17 fold enrichment (6-mer frequency, TF over GST control); with ELK1 it was 1.24 fold enrichment (6-mer frequency, TF over GST control); in the assay with GABPA, 1.25 fold enrichment (6-mer frequency, TF over GST control); with ERG, 1.22 fold enrichment (6-mer frequency, TF over GST control); with ELF1 it was 1.27 fold enrichment (6-mer frequency, TF over GST control); with EHF it was 1.18 fold enrichment (6-mer frequency, TF over GST control). Besides, the binding signal in the assay with SPI1 was 1.21 fold enrichment (6-mer frequency, TF over GST control); with SPIB, 1.19 fold enrichment (6-mer frequency, TF over GST control); with ELK3 it was 1.2 fold enrichment (6-mer frequency, TF over GST control).
Regarding ACAGCT, the binding signal is 1.15 fold enrichment (6-mer frequency, TF over GST control) with FLI1; 1.14 fold enrichment (6-mer frequency, TF over GST control) with ELK1; 1.19 fold enrichment (6-mer frequency, TF over GST control) with GABPA; 1.17 fold enrichment (6-mer frequency, TF over GST control) in the assay with ERG; 1.16 fold enrichment (6-mer frequency, TF over GST control) with ELF1; 1.16 fold enrichment (6-mer frequency, TF over GST control) with EHF. In addition, the binding signal with SPI1 was 1.11 fold enrichment (6-mer frequency, TF over GST control); with SPIB, 1.2 fold enrichment (6-mer frequency, TF over GST control); with ELK3 it was 1.18 fold enrichment (6-mer frequency, TF over GST control).
